# From PubChem BioAssay (NCATS)
# Several values for one entry are separate records, joined by “and”; a condition that tells them apart may be missing. Equal entries are not always repeated. Records with an inconclusive call do not appear. A call without a number means that no potency is given here. Activity calls are given as the source filed them. Unless noted, calls come from the whole dose curve; as a rule, active = well fitted curve in the direction sought with a large enough effect; inconclusive = small, poorly fitted or top-dose-only effect, or another doubt; inactive = no such curve, though single readings can be large; an effect the other way counts as inactive or inconclusive.
# Tests used:
# [1] = S16 Schwann cell viability assay (CellTiter-Glo assay) (AID 624031); conditions: S16 rat Schwann cells viability, 24 h; series mostly up to 57.5 µM;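 note: native untransfected S16 rat Schwann cells; cellular ATP luminescence as a viability measure; nearly all actives have a fitted effect of over 70% in size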
# Procedure, shortened: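 Cells were seeded at 500-750 per well in phenol red-free DMEM with 10% FBS and left overnight. Compounds or DMSO were pinned in, incubation ran 24 h at 37 °C/5% CO2, then CellTiter-Glo reagent was added and luminescence measured.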
# [2] = S16 Schwann cell PMP22 intronic element firefly luciferase assay (AID 624032); conditions: S16 rat Schwann cells, PMP22 element FLuc, 24 h; series mostly up to 57.5 µM; note: nearly all actives have a fitted effect of over 30% in size; note: potency is the fitted concentration of half-maximal effect
# Procedure, shortened: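 Rat S16 Schwann cells stably carrying a PMP22 intronic element-driven Fluc reporter were seeded overnight, then exposed to compounds for 24 h at 37 °C. Luminescence was normalized to PTC124 (positive control) and DMSO (0% activity).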
# [3] = S16 Schwann cell PMP22 intronic element beta-lactamase assay (AID 624044; calls by dose curve; note: nearly all actives have a fitted effect of over 15% in size); conditions: S16 rat Schwann cells, PMP22 element beta-lactamase FRET, 24 h; series mostly up to 38.3 µM
# Procedure, shortened: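 Rat S16 Schwann cells with beta-Lac driven by a PMP22 intronic element, compound-treated 24 h at 37 °C. LiveBLAzer FRET B/G read: 460 nm normalized to potassium clavulanate vs DMSO; 535 nm FRET as viability; concentration-effect curves classified.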
# CP266 = assay: qHTS profiling for inhibitors of Plasmodium falciparum proliferation (AID 504749); note: nearly all actives have a fitted effect of over 60% in size; note: potency is the fitted concentration of half-maximal effect; conditions: P. falciparum in erythrocytes, SYBR Green DNA, 72 h; series mostly up to 28.7 µM
# Procedure, shortened: (§1)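 P. falciparum-infected erythrocytes (0.3% parasitemia, 2.5% hematocrit final) were exposed to compounds for 72 h at 37 C in 5% CO2, then lysed with SYBR Green buffer overnight at room temperature; parasite DNA fluorescence was normalized to artemisinin and DMSO controls.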
# DIV14 = assay: as above; conditions: P. falciparum in erythrocytes, SYBR Green DNA, 72 h; series mostly up to 28.7 µM
# Procedure, shortened: as §1
# ICS = assay: as above; conditions: P. falciparum in erythrocytes, SYBR Green DNA, 72 h; series mostly up to 28.7 µM
# Procedure, shortened: as §1
# [4] = NCATS anti-infectives library activity on HEK293 viability as a counter-qHTS vs the C. elegans viability qHTS (AID 1745854); conditions: HEK293 viability counter-screen; series mostly up to 41.8 µM
# Procedure, shortened: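 HEK293 cells, 1500 per well, exposed 24 hr at 37C in 5% CO2 to compounds in a 1:5 titration, up to 41.7 uM final. Viability read as CellTiter-Glo luminescence after 10 min at room temperature.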
# [5] = Primary qHTS for small molecule stabilizers of the endoplasmic reticulum resident proteome: Secreted ER Calcium Modulated Protein (SERCaMP) assay (AID 1508630); conditions: SH-SY5Y GLuc-SERCaMP (Gaussia luciferase released on ER calcium loss) secretion, thapsigargin, luminescence; series mostly up to 38.4 µM
# Procedure, shortened: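 GLuc-SERCaMP-expressing SH-SY5Y cells, pretreated 16 h with compound, are challenged with thapsigargin to empty ER calcium stores; after 4 h, coelenterazine is added directly to the medium and luminescence is imaged.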
# CP262 = assay: qHTS profiling for inhibitors of Plasmodium falciparum proliferation (AID 504749); note: nearly all actives have a fitted effect of over 60% in size; note: potency is the fitted concentration of half-maximal effect; conditions: P. falciparum in erythrocytes, SYBR Green DNA, 72 h; series mostly up to 28.7 µM
# Procedure, shortened: as §1
# JCK = assay: as above; conditions: P. falciparum in erythrocytes, SYBR Green DNA, 72 h; series mostly up to 28.7 µM
# Procedure, shortened: as §1
# PC26 = assay: as above; conditions: P. falciparum in erythrocytes, SYBR Green DNA, 72 h; series mostly up to 28.7 µM
# Procedure, shortened: as §1
# W2 = assay: as above; conditions: P. falciparum in erythrocytes, SYBR Green DNA, 72 h; series mostly up to 28.7 µM
# Procedure, shortened: as §1
# [6] = molecular target: Cytochrome P450 3A4 (Homo sapiens) (UniProt P08684); assay: qHTS Assay for Inhibitors and Substrates of Cytochrome P450 3A4 (AID 884); conditions: recombinant CYP3A4, Luciferin-PPXE luminescence; series mostly up to 57.1 µM; note: nearly all actives have a fitted effect of over 50% in size
# Cytochrome P450 3A4 (Homo sapiens), sequence (P08684 whole entry, looked up): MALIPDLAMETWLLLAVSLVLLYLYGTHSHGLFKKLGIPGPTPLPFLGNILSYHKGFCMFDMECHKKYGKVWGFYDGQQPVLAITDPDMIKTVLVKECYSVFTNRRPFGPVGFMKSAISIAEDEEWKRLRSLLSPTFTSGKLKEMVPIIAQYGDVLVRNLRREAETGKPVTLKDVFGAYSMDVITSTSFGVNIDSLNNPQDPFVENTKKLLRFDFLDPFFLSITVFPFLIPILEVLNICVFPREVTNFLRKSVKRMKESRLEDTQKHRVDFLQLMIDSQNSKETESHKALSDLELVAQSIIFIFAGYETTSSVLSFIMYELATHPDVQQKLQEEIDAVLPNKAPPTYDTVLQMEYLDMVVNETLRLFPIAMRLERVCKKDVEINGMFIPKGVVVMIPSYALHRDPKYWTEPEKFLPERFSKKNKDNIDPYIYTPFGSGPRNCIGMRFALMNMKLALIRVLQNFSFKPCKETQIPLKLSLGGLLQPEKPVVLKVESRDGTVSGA
# Procedure, shortened: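 20 nM human CYP3A4 with 25 uM Luciferin-PPXE (at KM) in 200 mM KPO4, preincubated 10 min with compound; NADPH regeneration started a 60 min RT reaction. Luciferin detected by luminescence, normalized to 57 uM ketoconazole as full inhibition.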
# [7] = molecular target: DNA dC->dU-editing enzyme APOBEC-3G (Homo sapiens) (UniProt Q9HC16); assay: qHTS for inhibitors of Vif-A3G interactions: Validation (AID 588379); conditions: Vif-A3G protein interaction assay; series mostly up to 46.1 µM
# DNA dC->dU-editing enzyme APOBEC-3G (Homo sapiens), sequence (Q9HC16 whole entry, looked up): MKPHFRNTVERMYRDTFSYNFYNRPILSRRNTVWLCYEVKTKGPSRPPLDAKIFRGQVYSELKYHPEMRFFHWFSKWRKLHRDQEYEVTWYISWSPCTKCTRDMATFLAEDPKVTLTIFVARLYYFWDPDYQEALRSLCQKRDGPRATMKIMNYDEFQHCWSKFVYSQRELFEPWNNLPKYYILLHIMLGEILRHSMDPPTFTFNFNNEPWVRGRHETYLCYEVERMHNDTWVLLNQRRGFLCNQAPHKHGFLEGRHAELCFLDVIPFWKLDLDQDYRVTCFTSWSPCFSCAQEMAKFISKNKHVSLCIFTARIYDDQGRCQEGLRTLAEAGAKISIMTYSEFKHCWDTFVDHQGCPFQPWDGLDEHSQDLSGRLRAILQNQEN
# Procedure, shortened: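 HeLa cells stably expressing Vif and A3G-eYFP, 700 cells/well, incubated overnight at 37 deg C, then exposed to compound overnight at 37 deg C. Inhibition of Vif-mediated degradation read as increased yellow fluorescence (Ex 488/Em 500-530) by laser-scanning cytometry.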
# [8] = molecular target: Guanidinoacetate N-methyltransferase (Homo sapiens) (UniProt Q14353); assay: Confirmatory Screen for Target Class Profiling of Small Molecule Inhibitors of Methyltransferases (AID 1745852); conditions: MTase-Glo luminescence, SAH detection, recombinant enzyme; activity change, negative = inhibition: at 57.3 µM (top of the series)
# [9] = molecular target: Cytochrome P450 1A2 (Homo sapiens) (UniProt P05177); assay: p450-cyp1a2 (AID 410; calls by dose curve; note: potency is the fitted concentration of half-maximal effect); conditions: recombinant CYP1A2, luciferin-ME demethylation, luminescence; series mostly up to 57 µM
# Cytochrome P450 1A2 (Homo sapiens), sequence (P05177 whole entry, looked up): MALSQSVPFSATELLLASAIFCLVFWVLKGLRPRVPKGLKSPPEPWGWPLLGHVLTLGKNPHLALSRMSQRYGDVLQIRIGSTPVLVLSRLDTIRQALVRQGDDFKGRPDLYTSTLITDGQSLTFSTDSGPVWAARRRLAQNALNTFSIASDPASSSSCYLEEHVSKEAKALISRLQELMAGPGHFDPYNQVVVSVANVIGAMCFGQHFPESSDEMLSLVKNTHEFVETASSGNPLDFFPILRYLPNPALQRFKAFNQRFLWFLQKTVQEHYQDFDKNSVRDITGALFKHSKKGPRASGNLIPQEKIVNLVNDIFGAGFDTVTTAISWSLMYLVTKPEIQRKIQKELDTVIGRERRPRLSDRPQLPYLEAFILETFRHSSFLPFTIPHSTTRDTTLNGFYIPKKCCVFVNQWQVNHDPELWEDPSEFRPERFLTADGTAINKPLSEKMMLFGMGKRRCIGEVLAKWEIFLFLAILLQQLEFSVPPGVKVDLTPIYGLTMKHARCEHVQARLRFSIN
# Procedure, shortened: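 Human CYP1A2 (20nM) demethylated Luciferin-ME at its Km (100uM) in 100mM KPO4. After 10 min compound preincubation, NADPH regeneration ran the reaction 60 min at room temperature. Luciferin was read by luminescence, normalized to 57 uM furafylline.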
# [10] = qHTS Assay for Identification of Small Molecule Antagonists for NFkB Signaling Pathway (AID 895; active = well fitted inhibition curve with a large enough effect in the signal ratio, with a control signal flat, not every such curve was filed as active; the % refers to the signal ratio; note: potency is the fitted concentration of half-maximal effect); conditions: NFkB beta-lactamase reporter cells, FRET ratio 460/530, stimulated with 10 pM TNF alpha; series mostly up to 38.3 µM
# Procedure, shortened: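 NFkB-bla ME-180 cervical carcinoma cells with beta-lactamase reporter under NFkB response element; compounds added, then TNF alpha at 10 pM final (EC50), 5 h at 37 C. LiveBLAzer substrate 2 h, room temperature; emission 460/530 nm at 405 nm excitation.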
# [11] = molecular target: Muscarinic acetylcholine receptor M1 (Rattus norvegicus) (UniProt P08482); assay: qHTS Assay for Antagonists of Acetylcholine Muscarinic M1 Receptor: Measurement of IP-One Response (AID 944); conditions: CHO-M1 cells, IP-One HTRF, antagonist mode; series mostly up to 46.1 µM; note: nearly all actives have a fitted effect of over 75% in size
# Muscarinic acetylcholine receptor M1 (Rattus norvegicus), sequence (P08482 whole entry, looked up): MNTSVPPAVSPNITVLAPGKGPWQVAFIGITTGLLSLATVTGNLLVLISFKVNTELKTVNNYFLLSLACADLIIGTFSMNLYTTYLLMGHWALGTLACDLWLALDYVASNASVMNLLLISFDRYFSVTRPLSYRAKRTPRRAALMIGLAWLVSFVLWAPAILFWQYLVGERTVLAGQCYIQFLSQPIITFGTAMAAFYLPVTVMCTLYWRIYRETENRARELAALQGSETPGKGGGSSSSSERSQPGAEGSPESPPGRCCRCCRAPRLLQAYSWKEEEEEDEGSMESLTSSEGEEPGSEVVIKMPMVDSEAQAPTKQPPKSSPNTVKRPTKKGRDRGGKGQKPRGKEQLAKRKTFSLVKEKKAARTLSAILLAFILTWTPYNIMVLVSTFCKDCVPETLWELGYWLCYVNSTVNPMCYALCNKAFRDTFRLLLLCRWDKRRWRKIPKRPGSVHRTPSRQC
# Procedure, shortened: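 CHO cells expressing rat M1 receptor, recovered overnight, were pre-incubated 10 min with compound, then stimulated 30 min with carbachol at EC80 (200 nM) in LiCl-containing buffer, pH 7.4. IP1 accumulation was read by HTRF (620/665 nm).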
# [12] = qHTS Assay for Identification of Small Molecule Agonists for Thrombopoietin (TPO) Signaling Pathway (AID 917); conditions: TPO signaling pathway reporter cells, agonist qHTS, stimulated with TPO at its EC50; series mostly up to 38.5 µM
# Procedure, shortened: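 Reporter: GpIIb promoter–luciferase in murine Ba/F3 expressing human TPO receptor. Pre-starved of IL-3 overnight; compounds with 26 pM TPO, 24 hrs, 37 C/5% CO2; luminescence read.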
# [13] = molecular target: Muscarinic acetylcholine receptor M1 (Rattus norvegicus) (UniProt P08482); assay: qHTS Assay for Antagonists of Acetylcholine Muscarinic M1 Receptor: Kinetic Measurement of Intracellular Calcium Response (AID 943); conditions: M1-expressing cells, kinetic intracellular calcium fluorescence; series mostly up to 35.3 µM; note: nearly all actives have a fitted effect of over 75% in size; note: potency is the fitted concentration of half-maximal effect;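 for activity change, negative = inhibition: Fluo-4 calcium signal as peak divided by basal fluorescence over 4 min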
# Procedure, shortened: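 CHO cells stably expressing rat M1 were loaded with no-wash Fluo-4 dye for 1 h at 37C, pre-incubated 10 min with compound, then challenged with EC80 carbachol (100 nM final); kinetic calcium read 4 min, peak/basal ratio.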
compound,measurement,setting,value
CO[C@H]1/C=C/O[C@@]2(C)Oc3c(C)c(O)c4c(O)c(c(/C=N\N5CCN(C6CCCC6)CC5)c(O)c4c3C2=O)NC(=O)/C(C)=C\C=C\[C@H](C)[C@H](O)[C@@H](C)[C@@H](O)[C@@H](C)[C@H](OC(C)=O)[C@@H]1C,outcome,[1],inactive
same,Potency,[2],10.2 µM (active)
same,outcome,[3],inactive
same,Potency,CP266,6.01 µM (active)
same,Potency,DIV14,0.675 µM (active)
same,Potency,ICS,0.112 µM (active)
CC(C)OC(=O)[C@H](C)N[P@](=O)(OC[C@H]1O[C@@H](n2ccc(=O)[nH]c2=O)[C@](C)(F)[C@@H]1O)Oc1ccccc1,Potency,[4],inactive
Nc1cccc2c1CN([C@H]1CCC(=O)NC1=O)C2=O,Potency,[4],inactive
O=C(Cc1ccccc1)Nc1nnc(CCSCCc2nnc(NC(=O)Cc3ccccc3)s2)s1,Potency,[4],inactive
CC[C@@H](C)[C@H]1O[C@]2(CC[C@@H]1C)C[C@@H]1C[C@@H](C/C=C(\C)[C@@H](O[C@@H]3C[C@H](OC)[C@H](O[C@H]4C[C@H](OC)[C@@H](O)[C@H](C)O4)[C@H](C)O3)[C@@H](C)/C=C/C=C3\CO[C@@H]4[C@@H](O)C(C)=C[C@@H](C(=O)O1)[C@]34O)O2,Potency,[5],inactive
C[C@@]12C(=O)OC(=O)[C@]1(C)[C@H]1CC[C@@H]2O1,Potency,[2],0.616 µM (active)
same,Potency,CP262,3.61 µM (active)
same,Potency,DIV14,1.14 µM (active)
same,Potency,ICS,3.98 µM (active)
same,Potency,JCK,3.98 µM (active)
same,Potency,PC26,2.87 µM (active)
same,Potency,W2,2.28 µM (active)
CC(C)n1c(/C=C/[C@H](O)C[C@H](O)CC(=O)O)c(-c2ccc(F)cc2)c2ccccc21,outcome,[1],inactive
O=C(CCc1ccc(O)cc1)c1c(O)cc(O)cc1O[C@@H]1O[C@H](CO)[C@@H](O)[C@H](O)[C@H]1O,Potency,[6],inactive
same,outcome,[7],inactive
COc1cc2c(NC3CCN(C4CCCCC4)CC3)nc(N3CCCN(C(C)C)CC3)nc2cc1OCCCN1CCCCC1,"activity change, negative = inhibition",[8],5.88%
N=C1Sc2ccccc2C2=NCCCN12,Potency,[9],10 µM (active)
same,Potency,[10],2 µM (active)
same,Potency,[11],inactive
CN1C(=O)CCC1c1cccnc1 (stereo unspecified),Potency,[6],inactive
same,outcome,[7],inactive
same,outcome,[1],inactive
same,Potency,[2],inactive
same,outcome,[3],inactive
same,Potency,CP262,inactive
same,Potency,CP266,inactive
same,Potency,DIV14,inactive
same,Potency,ICS,inactive
same,Potency,JCK,inactive
same,Potency,PC26,inactive
same,Potency,W2,inactive
CN(C)Cc1ccc(S(=O)(=O)n2ccc(/C=C/C(=O)NO)c2)cc1,Potency,[4],inactive
O=C(Cc1ccc(Cl)c(Cl)c1)OCCN1CCCC1,Potency,[9],12.6 µM (active)
same,Potency,[10],inactive
same,outcome,[12],inactive
same,Potency,[13],14.1 µM (active)
C[C@]12CCC(=O)C=C1CC[C@@H]1C2[C@@H](O)C[C@@]2(C)[C@H]1CC[C@]2(O)C(=O)CO (stereo partly specified),outcome,[7],inactive
NCCC(=O)NCCc1cnc[nH]1,Potency,[9],inactive
same,Potency,[10],inactive
same,outcome,[12],inactive
same,Potency,[13],inactive
same,Potency,[11],inactive
CN=C(N)NCCCC(N)C(=O)O (stereo unspecified),outcome,[1],inactive
same,Potency,[2],inactive
same,outcome,[3],inactive
same,Potency,CP262,inactive
same,Potency,CP266,inactive
same,Potency,DIV14,inactive
same,Potency,ICS,inactive
same,Potency,JCK,inactive
same,Potency,PC26,inactive
same,Potency,W2,inactive
C=C1/C(=C\C=C2/CCC[C@]3(C)[C@@H]([C@H](C)CCCC(C)(C)O)CC[C@@H]23)C[C@@H](O)C[C@@H]1O,outcome,[3],inactive
same,Potency,CP266,inactive
same,Potency,JCK,inactive
same,Potency,PC26,inactive
N=C(N)SCCc1cccc(CCSC(=N)N)c1,Potency,[10],inactive
same,outcome,[12],inactive
same,Potency,[13],4.47 µM (active)
OC[C@H]1O[C@@H](n2cnc3c(NCCc4ccccc4)ncnc32)[C@H](O)[C@H]1O,Potency,[6],inactive
same,Potency,[13],inactive
same,Potency,[11],inactive
NCCNC(=O)c1ccc(Cl)cc1,Potency,[9],12.6 µM (active) and 10 µM (active)
same,outcome,[12],inactive
same,Potency,[11],inactive
same,outcome,[7],inactive
